Assay outcomes from PubChem BioAssay.
Most compounds without a hit are left out; they make up all but 19% or so of the library.
HT1080NT lethal: kills 2HG-producing HT-1080-NT fibrosarcoma cells | HT-1080-NT fibrosarcoma viability, CellTiter-Glo ATP luminescence, 48 h | Potency, µM (doses to about 46.1 µM), for the others: at the top dose activity, negative = less viability, most hits filed as cytotoxic | 1.6% of 360,000 active | AID 686970;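 further: NT is the 2HG producing partner of a matched IDH1 knockdown line; 0% = DMSO-treated cells and -100% = media-only wells without cells; nearly all actives have a fitted effect of over 55% in size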
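Viability by CellTiter-Glo luminescence after 48 h compound exposure at 37C of HT-1080-NT cells (750/well, RPMI, 5% FBS). % activity scaled between DMSO wells and medium-only wells, then curve-fitted and categorized by curve class.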
TDP1 cell noCPT: qHTS for Inhibitors of human tyrosyl-DNA phosphodiesterase 1 (TDP1): qHTS in cells in absence of CPT; DT40 Tdp1-/- hTDP1 cells, no CPT, ATP luminescence, 48 h; 15% of 420,000 active; Potency, µM (series often up to 46.2 µM), for the others: top-dose activity change, negative = growth inhibition, most hits filed as inhibitors; further: nearly all actives have a fitted effect of over 55% in size
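Readout: luminescence from CellTiter-Glo after 30 min in the dark at RT. Cells: DT40 Tdp1-/- with stable hTDP1, 400/well. Exposure: compounds alone, ≥48 hr, 37 °C.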
KB-V1 cytotox: kills drug-selected multidrug resistant KB-V1 cells; KB-V1 MDR cells viability, CellTiter-Glo, 72 h; Potency, µM (series often up to 46.1 µM), actives largely listed as cytotoxic; 3.4% of 400,000 active; further: nearly all actives have a fitted effect of over 60% in size
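qHTS viability screen in drug-selected KB-V1 MDR cells: 72 h compound treatment at 37 degrees C, ATP luminescence end point.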
HT1080 IDH1KD tx: toxicity to HT-1080 IDH1 knockdown cells (counter line) | HT-1080 IDH1 knockdown viability, ATP luminescence, 48 h | Potency, µM (top dose mostly 46.1 µM), for the others: at the highest dose activity, negative = toxicity, most hits filed as cytotoxic | 2% of 360,000 active | AID 686971;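 further: 0% = DMSO wells and -100% = cell-free medium wells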
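Viability of IDH1-knockdown HT-1080 fibrosarcoma cells was assessed by CellTiter-Glo after 48 h at 37 °C with titrated compound; concentration-effect curves were classified by fit quality and response size.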
KB-3-1 cytotox: KB-3-1 parental cell cytotoxicity | KB-3-1 viability, CellTiter-Glo ATP luminescence, 72 h | Potency, µM (top dose mostly 46.1 µM), actives largely listed as cytotoxic | 1.4% of 400,000 active; further: nearly all actives have a fitted effect of over 60% in size
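Using CellTiter-Glo luminescence, growth of non-resistant KB-3-1 adenocarcinoma cells is assessed 72 h after pin-tool compound addition at 37 °C. Normalized responses across the concentration series yield fitted curves.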
TDP1 cell CPT: DT40-hTDP1 cell growth loss with CPT. Potency, µM (highest dose often 46.2 µM), inactives show at the top dose activity change, negative = growth inhibition, most hits filed as inhibitors. AID 686979. chicken DT40 Tdp1-/-;hTDP1 cells + 20 nM CPT, ATP luminescence, 48 h. 12% of 420,000 active; further: nearly all actives have a fitted effect of over 55% in size
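Chicken DT40 Tdp1-/- cells complemented with human TDP1, 400 cells/well, exposed to compounds plus 20 nM camptothecin for at least 48 h at 37 C; viability read as ATP content by CellTiter-Glo luminescence.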
The depositor's hits bear a star; i = inactive; ? = inconclusive; / = no result given; [ ] = another dose, or the depositor's remark. The call rests on the fitted dose curve; in most records, active means well fitted curve in the direction sought with a large enough effect; inconclusive means small, poorly fitted or top-dose-only effect, or another doubt; inactive means no such curve, though single readings can be large; an effect the other way counts as inactive or inconclusive. Unless noted, on the % scale 0 is the no-effect control and ±100 the full control effect; potency means the concentration at half of the fitted maximal effect.

SMILES	HT1080NT lethal	TDP1 cell noCPT	KB-V1 cytotox	HT1080 IDH1KD tx	KB-3-1 cytotox	TDP1 cell CPT
CCCc1cnc2c(c1SCc1cccc(C)c1)c(=O)n(C)c(=O)n2C	/	?	i	/	i	16.4µM*
C/C(=N\NC(=O)c1cccs1)c1c(O)cc(C)oc1=O	-1.1%	0.9%	i	-0.3%	i	-12.5%
CCCNC(=O)C1(C)CCN(C(=O)c2cc(F)cc(F)c2)C1 (configuration not stated)	-4.7%	6.2%	i	-1.1%	i	-3.1%
O=C(Nc1ccc(N2CCOCC2)cc1)c1nc2ccccc2s1	?	-8.2%	i	5.0%	i	1.0%
CCC(C)[C@H]1CNCCN1CCc1cc(C(F)(F)F)cc(C(F)(F)F)c1 (some centres not stated)	-11.9%	18.4µM*	i	-8.4%	i	?
C=CCNc1nc(Nc2ccc([N+](=O)[O-])cc2)nc(N2CCCC2)n1	9.8%	?	?	6.5%	i	14.6µM*
S=C(NN=Cc1ccc2c(c1)OCO2)NN=Cc1ccc2c(c1)OCO2	-25.3%	23.1µM*	?	-14.6%	?	23.1µM*
Cc1cc(NC(=O)CCNS(=O)(=O)c2ccc3c(c2)CCCC(=O)N3)ccc1Br	/	/	i	/	i	/
COc1ccc(-c2cc(=O)oc3cc(OCC(=O)Nc4ccc(CCO)cc4)ccc23)cc1	-4.0%	0.517µM*	i	-0.9%	i	3.66µM*
O=C(c1cc(C(F)(F)F)cc(C(F)(F)F)c1)N1CCC2(CCCN(c3ccccc3)C2)CC1	/	-15.1%	/	/	/	3.9%
CC(C)n1c(O)c(N=NC(=O)c2ccccc2NS(=O)(=O)c2cccs2)c2ccccc21	2.0%	?	i	1.3%	i	?
C#C[C@]1(O)CC[C@H]2[C@@H]3CCC4=CC(=O)CC[C@@H]4[C@H]3CC[C@@]21C	-0.1%	?	2.31µM*	-12.0%	?	?
CCOC(=O)Cn1ccc(-c2ccccc2)c(C#N)c1=O	0.0%	3.3%	?	1.8%	?	-0.7%
COc1ccccc1/C=C/CN1CCCC(CO)(CCc2ccccc2)C1 (configuration not stated)	?	?	i	?	i	20.6µM*
CCOc1ccc(S(=O)(=O)N2CCN(c3ccc(C)cc3C)CC2)cc1	-17.2%	?	i	-8.3%	i	?
COc1ccc(C(=O)NC(C(=O)N2CCN(C/C=C/c3ccccc3)CC2)C(C)C)cc1 (configuration not stated)	-8.4%	?	i	-9.5%	i	18.4µM*
COc1ccc([C@@]2(O)c3c(ccc(CC=C(C)C)c3O)NC(=O)[C@@H]2OC)cc1	4.0%	11.4%	i	2.1%	i	-16.2%
CS(=O)c1ccccc1-c1nc(-c2cc(C(F)(F)F)cc(C(F)(F)F)c2)no1 (configuration not stated)	-0.4%	13µM*	?	-1.6%	?	10.3µM*
CCOC(=O)c1cc2c(=O)n3ccccc3nc2n(C(C)C)c1=NC(=O)c1c(-c2c(F)cccc2Cl)noc1C	-11.3%	8.2µM*	?	7.4%	?	8.2µM*
COc1cccc(NC(=O)CSc2ncc3c(n2)-c2ccc(Cl)cc2N(C)S3(=O)=O)c1	/	-29.8%	i	/	i	-16.2%
COc1ccc(NC(=O)Cn2c(=O)oc3cc(Cl)ccc32)c(OC)c1	1.2%	6.51µM*	i	-3.0%	i	?
C(=C\c1ccnc2ccccc12)/c1ccc(-[n+]2cc[n+](-c3ccc(/C=C/c4ccnc5ccccc45)cc3)cc2)cc1	/	5.01µM*	i	/	i	5.62µM*
COc1ccccc1CNCC(=O)Nc1cc(S(=O)(=O)N2CCCCCC2)ccc1Cl	?	?	?	-26.5%	i	?
Cc1ccc(OCCSc2nc3ccccc3n2CCC(=O)O)cc1	-1.7%	-0.5%	i	-0.3%	i	-19.9%
COCCN(C(=O)CCl)C(C(=O)NC1CCCCC1)c1ccccc1C (configuration not stated)	?	2.06µM*	20.6µM*	13µM*	13µM*	2.91µM*
SMILES	HT1080NT lethal	TDP1 cell noCPT	KB-V1 cytotox	HT1080 IDH1KD tx	KB-3-1 cytotox	TDP1 cell CPT
CCOC(=O)[C@@H]1[C@H]2COc3cc(OC)ccc3[C@@H]2N2C(=O)N(c3ccc(Br)cc3)C(=O)[C@]12C	8.4%	?	i	1.3%	i	14.6µM*
C=CCn1c(SCC(=O)c2ccc(O)c(O)c2)nnc1-c1cccc(Cl)c1	-12.3%	14.6µM*	i	-2.4%	i	14.6µM*
CCOc1ccccc1C(=O)Nc1ccc2nc3n(c(=O)c2c1)CCCCC3	8.1%	2.59µM*	i	?	i	?
O=C(C[C@H]1C/C=C\C[C@H](Cc2ccc(F)cc2)C(=O)O[C@@H](c2ccccc2)CNC1=O)N[C@@H](CO)Cc1ccccc1	-0.7%	11.6µM*	?	-4.6%	i	20.6µM*
CCOc1ccc(NC(=O)C2=NN(c3ccccc3)C(=O)CC2)cc1S(=O)(=O)N1CCCCC1	-11.7%	?	i	-0.3%	i	?
Cc1ccc(CNC(=O)CCCn2nc(C)n3ccnc3c2=O)cc1	-3.8%	-7.9%	i	-0.6%	i	2.6%
CCNc1ncc2nc(-c3ccc(OC)cc3)c(=O)n(CCOC)c2n1	/	6.3%	/	/	/	3.7%
